# Assay results reported in publication PMC7862700, “An all-to-all approach to the identification of sequence-specific readers for epigenetic DNA modifications on cytosine”.
# Tests used:
# Assay in all cases: DAPPL (digital affinity profiling via proximity ligation, sequencing); 10 mM Tris-HCl pH 7.5, 50 mM NaCl, 1 mM DTT, 4% glycerol, room temperature, 30 min; GST-TFs on glutathione beads, 16-mer random dsDNA library, 0.1% formaldehyde crosslink after washing; high values mean tight binding
# FLI1 = target: T1, FLI1 (Homo sapiens, UniProt Q01543 1-452); settings: protein: recombinant; tags: N-terminal GST; dsDNA, one strand shown
# T1 sequence: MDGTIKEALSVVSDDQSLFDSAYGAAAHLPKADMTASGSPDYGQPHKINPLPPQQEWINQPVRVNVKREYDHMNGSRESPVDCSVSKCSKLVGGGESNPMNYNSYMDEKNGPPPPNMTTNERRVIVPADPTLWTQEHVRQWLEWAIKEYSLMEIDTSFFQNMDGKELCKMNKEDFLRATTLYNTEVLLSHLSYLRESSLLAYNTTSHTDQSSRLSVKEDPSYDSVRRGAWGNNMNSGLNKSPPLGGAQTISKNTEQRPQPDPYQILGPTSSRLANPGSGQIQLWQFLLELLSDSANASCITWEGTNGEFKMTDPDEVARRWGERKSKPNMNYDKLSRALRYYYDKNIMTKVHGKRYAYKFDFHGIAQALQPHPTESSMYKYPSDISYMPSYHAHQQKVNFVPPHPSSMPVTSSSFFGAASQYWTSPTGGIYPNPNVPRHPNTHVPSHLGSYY
# In short: (§1)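 After expression in yeast as GST fusions, human transcription factors were bound to glutathione beads, DNA-barcoded and mixed with a tag-only sample. The pools were incubated with 200 nmole of a 16-mer random double-stranded DNA library in Tris/NaCl/DTT/glycerol buffer (30 min, room temperature), washed and crosslinked with 0.1% formaldehyde. Proximity ligation with BsaI/T4 ligase ran for 1 h at 37 °C, before PCR amplification and sequencing on an Illumina NextSeq500. Binding signal is a hexamer's read frequency for a factor divided by its frequency for the tag-only sample.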
# ELK1 = target: T2, ELK1 (Homo sapiens, UniProt P19419 1-428); settings: protein: recombinant; tags: N-terminal GST; dsDNA, one strand shown
# T2 sequence: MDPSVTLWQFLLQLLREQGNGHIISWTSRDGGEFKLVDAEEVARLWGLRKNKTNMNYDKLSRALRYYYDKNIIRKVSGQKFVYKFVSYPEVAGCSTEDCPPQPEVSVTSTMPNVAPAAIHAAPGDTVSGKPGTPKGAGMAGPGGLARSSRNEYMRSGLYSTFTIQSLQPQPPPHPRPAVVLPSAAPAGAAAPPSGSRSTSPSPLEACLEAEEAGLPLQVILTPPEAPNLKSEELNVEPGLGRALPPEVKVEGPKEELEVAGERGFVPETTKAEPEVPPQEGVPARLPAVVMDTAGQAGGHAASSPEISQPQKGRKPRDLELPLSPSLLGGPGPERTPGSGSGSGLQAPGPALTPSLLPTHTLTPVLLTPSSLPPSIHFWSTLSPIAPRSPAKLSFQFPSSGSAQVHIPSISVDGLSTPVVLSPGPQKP
# In short: as §1
# GABPA = target: T3, GABPA (Homo sapiens, UniProt Q06546 1-454); settings: protein: recombinant; tags: N-terminal GST; dsDNA, one strand shown
# T3 sequence: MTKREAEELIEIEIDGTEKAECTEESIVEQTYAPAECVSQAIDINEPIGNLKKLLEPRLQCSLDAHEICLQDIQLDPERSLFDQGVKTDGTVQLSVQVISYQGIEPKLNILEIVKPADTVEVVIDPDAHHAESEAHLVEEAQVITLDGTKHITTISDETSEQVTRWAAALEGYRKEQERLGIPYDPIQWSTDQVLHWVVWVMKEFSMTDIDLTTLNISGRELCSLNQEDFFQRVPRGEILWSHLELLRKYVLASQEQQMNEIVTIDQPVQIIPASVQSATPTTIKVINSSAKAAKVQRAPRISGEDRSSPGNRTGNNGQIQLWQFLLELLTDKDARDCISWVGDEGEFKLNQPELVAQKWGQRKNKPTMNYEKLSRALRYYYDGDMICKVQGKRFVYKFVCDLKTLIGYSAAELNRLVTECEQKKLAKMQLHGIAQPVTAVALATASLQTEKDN
# In short: as §1
# ERG = target: T4, ERG (Homo sapiens, UniProt P11308 1-479); settings: protein: recombinant; tags: N-terminal GST; dsDNA, one strand shown
# T4 sequence: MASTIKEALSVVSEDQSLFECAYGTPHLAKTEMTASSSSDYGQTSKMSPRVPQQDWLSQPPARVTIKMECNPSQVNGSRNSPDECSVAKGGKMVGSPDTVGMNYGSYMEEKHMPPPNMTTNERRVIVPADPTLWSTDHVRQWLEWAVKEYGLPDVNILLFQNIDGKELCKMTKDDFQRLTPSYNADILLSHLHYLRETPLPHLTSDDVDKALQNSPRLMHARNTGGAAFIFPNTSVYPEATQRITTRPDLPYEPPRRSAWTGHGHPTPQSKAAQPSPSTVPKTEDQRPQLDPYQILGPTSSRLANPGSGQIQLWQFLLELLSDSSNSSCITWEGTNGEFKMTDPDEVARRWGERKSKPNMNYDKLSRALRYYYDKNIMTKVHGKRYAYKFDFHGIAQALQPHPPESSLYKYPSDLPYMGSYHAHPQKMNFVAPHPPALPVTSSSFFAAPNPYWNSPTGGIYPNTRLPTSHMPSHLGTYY
# In short: as §1
# ELF1 = ELF1 (Homo sapiens, UniProt P32519 1-619); settings: protein: recombinant; tags: N-terminal GST; dsDNA, one strand shown
# In short: as §1
# EHF = target: T5, EHF (Homo sapiens, UniProt Q9NZC4 1-300); settings: protein: recombinant; tags: N-terminal GST; dsDNA, one strand shown
# T5 sequence: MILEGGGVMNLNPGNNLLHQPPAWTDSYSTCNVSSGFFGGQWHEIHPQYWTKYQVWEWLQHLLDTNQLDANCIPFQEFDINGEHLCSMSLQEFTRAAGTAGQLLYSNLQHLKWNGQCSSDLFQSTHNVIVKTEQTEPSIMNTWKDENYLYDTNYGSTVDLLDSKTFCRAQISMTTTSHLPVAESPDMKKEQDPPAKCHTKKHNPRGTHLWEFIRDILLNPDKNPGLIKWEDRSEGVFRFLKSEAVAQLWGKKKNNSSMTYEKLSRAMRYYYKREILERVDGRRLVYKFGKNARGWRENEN
# In short: as §1
# SPI1 = SPI1 (Homo sapiens, UniProt P17947 1-270); settings: protein: recombinant; tags: N-terminal GST; dsDNA, one strand shown
# In short: as §1
# SPIB = SPIB (Homo sapiens, UniProt Q01892 1-262); settings: protein: recombinant; tags: N-terminal GST; dsDNA, one strand shown
# In short: as §1
# ELK3 = target: T6, ELK3 (Homo sapiens, UniProt P41970 1-407); settings: protein: recombinant; tags: N-terminal GST; dsDNA, one strand shown
# T6 sequence: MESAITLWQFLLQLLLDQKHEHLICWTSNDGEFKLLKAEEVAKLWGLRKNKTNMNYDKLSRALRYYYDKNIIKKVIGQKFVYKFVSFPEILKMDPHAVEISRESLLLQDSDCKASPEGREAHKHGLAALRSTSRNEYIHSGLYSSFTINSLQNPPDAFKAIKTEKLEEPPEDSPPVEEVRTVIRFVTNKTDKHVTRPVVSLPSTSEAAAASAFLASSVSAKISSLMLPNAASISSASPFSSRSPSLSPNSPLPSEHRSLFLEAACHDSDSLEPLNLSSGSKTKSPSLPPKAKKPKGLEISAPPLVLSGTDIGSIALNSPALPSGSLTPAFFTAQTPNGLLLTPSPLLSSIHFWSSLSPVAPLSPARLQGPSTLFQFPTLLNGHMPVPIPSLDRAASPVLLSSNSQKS
# In short: as §1
# FEV = target: T7, FEV (Homo sapiens, UniProt Q99581 1-238); settings: protein: recombinant; tags: N-terminal GST; dsDNA, one strand shown
# T7 sequence: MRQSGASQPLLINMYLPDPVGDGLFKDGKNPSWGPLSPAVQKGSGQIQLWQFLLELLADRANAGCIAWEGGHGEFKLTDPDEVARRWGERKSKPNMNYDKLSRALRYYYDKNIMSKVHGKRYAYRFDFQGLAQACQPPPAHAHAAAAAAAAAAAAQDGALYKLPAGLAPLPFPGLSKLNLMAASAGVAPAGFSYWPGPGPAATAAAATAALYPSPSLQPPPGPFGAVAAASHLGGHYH
# In short: as §1
# ETV5 = ETV5 (Homo sapiens, UniProt P41161 1-510); settings: protein: recombinant; tags: N-terminal GST; dsDNA, one strand shown
# In short: as §1
# HSF1 = HSF1 (Homo sapiens, UniProt Q00613 1-529); settings: protein: recombinant; tags: N-terminal GST; chain copies: 3; dsDNA, one strand shown
# In short: as §1
# SPIC = target: T8, SPIC (Homo sapiens, UniProt Q8N5J4 1-248); settings: protein: recombinant; tags: N-terminal GST; dsDNA, one strand shown
# T8 sequence: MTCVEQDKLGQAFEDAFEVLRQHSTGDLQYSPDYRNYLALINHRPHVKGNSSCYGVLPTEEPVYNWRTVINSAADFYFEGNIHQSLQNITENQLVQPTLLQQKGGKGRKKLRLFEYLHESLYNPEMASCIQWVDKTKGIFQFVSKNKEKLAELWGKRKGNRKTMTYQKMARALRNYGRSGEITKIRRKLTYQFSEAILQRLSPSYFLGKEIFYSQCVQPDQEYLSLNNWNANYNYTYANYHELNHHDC
# In short: as §1
# ELF4 = ELF4 (Homo sapiens, UniProt Q99607 1-663); settings: protein: recombinant; tags: N-terminal GST; dsDNA, one strand shown
# In short: as §1
# ELK4 = target: T9, ELK4 (Homo sapiens, UniProt P28324-2 1-405); settings: protein: recombinant; tags: N-terminal GST; dsDNA, one strand shown
# T9 sequence: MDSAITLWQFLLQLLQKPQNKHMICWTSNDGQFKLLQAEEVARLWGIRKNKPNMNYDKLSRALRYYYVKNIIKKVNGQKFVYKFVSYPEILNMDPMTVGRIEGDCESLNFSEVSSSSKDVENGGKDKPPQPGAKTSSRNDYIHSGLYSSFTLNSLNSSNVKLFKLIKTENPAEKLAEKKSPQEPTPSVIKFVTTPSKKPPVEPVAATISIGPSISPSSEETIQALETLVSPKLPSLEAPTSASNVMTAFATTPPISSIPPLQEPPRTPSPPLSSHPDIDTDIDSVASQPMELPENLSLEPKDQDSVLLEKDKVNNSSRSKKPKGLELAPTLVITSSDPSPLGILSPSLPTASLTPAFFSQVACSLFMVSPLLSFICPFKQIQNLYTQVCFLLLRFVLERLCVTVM
# In short: as §1
# ETV2 = target: T10, ETV2 (Homo sapiens, UniProt O00321 1-342); settings: protein: recombinant; tags: N-terminal GST; dsDNA, one strand shown
# T10 sequence: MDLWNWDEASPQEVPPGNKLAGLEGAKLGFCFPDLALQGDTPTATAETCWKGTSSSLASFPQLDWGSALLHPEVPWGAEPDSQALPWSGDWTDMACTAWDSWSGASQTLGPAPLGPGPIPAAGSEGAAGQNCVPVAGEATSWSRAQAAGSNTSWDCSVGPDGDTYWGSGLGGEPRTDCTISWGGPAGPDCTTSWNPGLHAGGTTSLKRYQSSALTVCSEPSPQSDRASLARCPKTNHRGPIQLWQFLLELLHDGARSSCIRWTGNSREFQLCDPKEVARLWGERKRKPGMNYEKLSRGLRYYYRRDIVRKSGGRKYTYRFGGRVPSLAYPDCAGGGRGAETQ
# In short: as §1
# ELF3 = target: T11, ELF3 (Homo sapiens, UniProt P78545 1-371); settings: protein: recombinant; tags: N-terminal GST; dsDNA, one strand shown
# T11 sequence: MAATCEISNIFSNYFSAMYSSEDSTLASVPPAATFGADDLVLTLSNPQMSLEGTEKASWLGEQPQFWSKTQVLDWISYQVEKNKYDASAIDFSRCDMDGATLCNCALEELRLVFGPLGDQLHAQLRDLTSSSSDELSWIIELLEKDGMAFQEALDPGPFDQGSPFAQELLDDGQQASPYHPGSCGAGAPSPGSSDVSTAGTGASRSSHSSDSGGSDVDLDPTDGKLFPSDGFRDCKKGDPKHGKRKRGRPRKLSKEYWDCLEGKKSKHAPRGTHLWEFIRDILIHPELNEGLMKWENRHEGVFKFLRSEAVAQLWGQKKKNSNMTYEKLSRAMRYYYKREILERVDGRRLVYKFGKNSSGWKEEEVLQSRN
# In short: as §1
# CRX = CRX (Homo sapiens, UniProt O43186 1-299); settings: protein: recombinant; tags: N-terminal GST; dsDNA, one strand shown
# In short: as §1
# ETV1 = ETV1 (Homo sapiens, UniProt P50549 1-477); settings: protein: recombinant; tags: N-terminal GST; dsDNA, one strand shown
# In short: as §1
# Chain of ELF1 (P32519 whole entry): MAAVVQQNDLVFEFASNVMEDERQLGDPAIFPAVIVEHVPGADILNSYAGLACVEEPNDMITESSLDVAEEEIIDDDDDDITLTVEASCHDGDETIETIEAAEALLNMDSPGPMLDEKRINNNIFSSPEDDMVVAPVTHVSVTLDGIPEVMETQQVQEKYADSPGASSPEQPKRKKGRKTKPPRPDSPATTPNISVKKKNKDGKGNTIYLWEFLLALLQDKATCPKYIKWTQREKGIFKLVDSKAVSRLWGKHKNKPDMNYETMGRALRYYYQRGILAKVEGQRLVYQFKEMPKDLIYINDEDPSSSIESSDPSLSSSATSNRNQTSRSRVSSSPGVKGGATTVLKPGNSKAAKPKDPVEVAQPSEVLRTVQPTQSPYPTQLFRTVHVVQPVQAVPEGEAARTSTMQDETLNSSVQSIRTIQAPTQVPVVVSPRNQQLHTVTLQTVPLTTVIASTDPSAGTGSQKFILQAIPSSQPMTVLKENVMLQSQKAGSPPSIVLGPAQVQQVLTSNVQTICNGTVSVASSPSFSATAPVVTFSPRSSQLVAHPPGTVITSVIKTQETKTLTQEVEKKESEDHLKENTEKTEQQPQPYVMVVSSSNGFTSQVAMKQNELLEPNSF
# Chain of ETV5 (P41161 whole entry): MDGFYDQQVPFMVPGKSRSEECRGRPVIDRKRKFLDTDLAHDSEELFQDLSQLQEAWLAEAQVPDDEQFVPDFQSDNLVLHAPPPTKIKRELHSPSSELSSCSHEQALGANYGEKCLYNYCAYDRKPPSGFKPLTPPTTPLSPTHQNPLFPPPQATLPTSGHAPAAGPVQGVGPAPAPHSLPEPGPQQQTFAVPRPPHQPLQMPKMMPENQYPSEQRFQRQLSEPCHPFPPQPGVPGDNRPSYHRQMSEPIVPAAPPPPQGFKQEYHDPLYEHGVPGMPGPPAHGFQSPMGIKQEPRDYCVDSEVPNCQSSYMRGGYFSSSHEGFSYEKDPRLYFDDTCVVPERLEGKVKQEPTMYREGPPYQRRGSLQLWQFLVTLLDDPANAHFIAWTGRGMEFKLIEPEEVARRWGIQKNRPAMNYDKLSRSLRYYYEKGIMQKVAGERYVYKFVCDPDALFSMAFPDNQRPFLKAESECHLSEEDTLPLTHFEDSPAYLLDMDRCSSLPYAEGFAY
# Chain of ETV1 (P50549 whole entry): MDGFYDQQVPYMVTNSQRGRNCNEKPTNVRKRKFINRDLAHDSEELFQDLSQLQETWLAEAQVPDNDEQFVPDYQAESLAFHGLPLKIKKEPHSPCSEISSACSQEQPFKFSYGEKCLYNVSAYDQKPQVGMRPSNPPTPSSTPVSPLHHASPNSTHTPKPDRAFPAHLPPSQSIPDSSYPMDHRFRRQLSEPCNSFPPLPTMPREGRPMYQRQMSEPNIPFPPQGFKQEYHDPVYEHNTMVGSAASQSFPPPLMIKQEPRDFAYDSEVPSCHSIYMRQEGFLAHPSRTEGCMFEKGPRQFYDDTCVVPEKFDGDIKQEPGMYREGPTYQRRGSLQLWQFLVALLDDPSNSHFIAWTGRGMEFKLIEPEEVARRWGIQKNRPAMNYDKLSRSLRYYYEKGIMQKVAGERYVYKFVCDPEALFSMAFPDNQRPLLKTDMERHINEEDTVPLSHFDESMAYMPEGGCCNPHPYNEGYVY
# Chain of ELF4 (Q99607 whole entry): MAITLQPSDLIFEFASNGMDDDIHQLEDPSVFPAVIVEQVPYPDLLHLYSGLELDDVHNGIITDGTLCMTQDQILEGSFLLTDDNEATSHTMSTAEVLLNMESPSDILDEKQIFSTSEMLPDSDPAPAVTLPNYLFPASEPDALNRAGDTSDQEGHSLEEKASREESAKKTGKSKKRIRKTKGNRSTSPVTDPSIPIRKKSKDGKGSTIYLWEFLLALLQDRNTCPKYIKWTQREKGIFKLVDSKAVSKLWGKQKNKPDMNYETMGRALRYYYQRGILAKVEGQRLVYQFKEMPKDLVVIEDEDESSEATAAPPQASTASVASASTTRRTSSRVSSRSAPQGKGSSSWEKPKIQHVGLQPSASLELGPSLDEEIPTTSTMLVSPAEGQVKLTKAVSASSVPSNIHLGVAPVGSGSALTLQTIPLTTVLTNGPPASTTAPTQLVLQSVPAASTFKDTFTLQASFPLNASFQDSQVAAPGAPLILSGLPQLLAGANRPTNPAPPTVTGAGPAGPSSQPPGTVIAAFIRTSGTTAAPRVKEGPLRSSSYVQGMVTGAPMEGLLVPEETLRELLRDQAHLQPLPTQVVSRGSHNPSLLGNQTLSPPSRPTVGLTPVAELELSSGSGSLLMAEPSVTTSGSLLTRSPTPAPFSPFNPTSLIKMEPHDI
# Chain of CRX (O43186 whole entry): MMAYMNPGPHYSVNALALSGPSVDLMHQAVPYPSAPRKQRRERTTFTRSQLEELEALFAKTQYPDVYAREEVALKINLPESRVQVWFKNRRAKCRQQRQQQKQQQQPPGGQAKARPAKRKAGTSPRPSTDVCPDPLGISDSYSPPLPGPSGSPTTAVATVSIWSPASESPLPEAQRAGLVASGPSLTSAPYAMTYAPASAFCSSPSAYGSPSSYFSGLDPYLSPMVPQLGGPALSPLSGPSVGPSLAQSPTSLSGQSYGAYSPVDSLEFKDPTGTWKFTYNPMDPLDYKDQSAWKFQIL
# Chain of SPIB (Q01892 whole entry): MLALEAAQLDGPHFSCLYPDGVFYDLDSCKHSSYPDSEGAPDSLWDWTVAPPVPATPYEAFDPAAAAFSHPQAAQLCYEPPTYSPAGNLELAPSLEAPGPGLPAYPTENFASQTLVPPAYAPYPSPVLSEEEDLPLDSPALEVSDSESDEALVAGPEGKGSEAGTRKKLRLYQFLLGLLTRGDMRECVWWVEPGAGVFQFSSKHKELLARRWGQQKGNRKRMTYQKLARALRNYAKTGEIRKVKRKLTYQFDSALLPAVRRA
# Chain of HSF1 (Q00613 whole entry): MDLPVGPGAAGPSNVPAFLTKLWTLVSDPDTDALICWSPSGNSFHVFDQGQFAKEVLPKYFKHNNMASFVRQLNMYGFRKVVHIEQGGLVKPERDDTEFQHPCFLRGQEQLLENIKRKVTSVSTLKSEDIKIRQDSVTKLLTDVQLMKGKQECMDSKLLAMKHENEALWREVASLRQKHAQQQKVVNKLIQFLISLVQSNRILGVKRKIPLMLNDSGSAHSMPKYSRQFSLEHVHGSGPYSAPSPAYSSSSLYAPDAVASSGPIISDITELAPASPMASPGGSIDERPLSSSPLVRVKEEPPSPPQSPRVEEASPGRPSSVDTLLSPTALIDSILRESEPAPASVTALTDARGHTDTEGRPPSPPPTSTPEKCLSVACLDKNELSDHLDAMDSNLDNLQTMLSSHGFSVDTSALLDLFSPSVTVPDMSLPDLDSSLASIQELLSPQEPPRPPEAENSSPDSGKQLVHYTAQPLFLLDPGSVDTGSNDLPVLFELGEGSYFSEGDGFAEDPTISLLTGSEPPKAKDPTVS
sequence,measurement,setting,value
TTTCTG,binding signal,FLI1,"1.4 fold enrichment (6-mer frequency, TF over GST control)"
same,binding signal,ELK1,"1.35 fold enrichment (6-mer frequency, TF over GST control)"
same,binding signal,GABPA,"1.36 fold enrichment (6-mer frequency, TF over GST control)"
same,binding signal,ERG,"1.33 fold enrichment (6-mer frequency, TF over GST control)"
same,binding signal,ELF1,"1.34 fold enrichment (6-mer frequency, TF over GST control)"
same,binding signal,EHF,"1.38 fold enrichment (6-mer frequency, TF over GST control)"
same,binding signal,SPI1,"1.42 fold enrichment (6-mer frequency, TF over GST control)"
same,binding signal,SPIB,"1.3 fold enrichment (6-mer frequency, TF over GST control)"
same,binding signal,ELK3,"1.46 fold enrichment (6-mer frequency, TF over GST control)"
same,binding signal,FEV,"1.32 fold enrichment (6-mer frequency, TF over GST control)"
same,binding signal,ETV5,"1.31 fold enrichment (6-mer frequency, TF over GST control)"
same,binding signal,HSF1,"2.33 fold enrichment (6-mer frequency, TF over GST control)"
same,binding signal,SPIC,"1.3 fold enrichment (6-mer frequency, TF over GST control)"
same,binding signal,ELF4,"1.39 fold enrichment (6-mer frequency, TF over GST control)"
same,binding signal,ELK4,"1.52 fold enrichment (6-mer frequency, TF over GST control)"
same,binding signal,ETV2,"1.36 fold enrichment (6-mer frequency, TF over GST control)"
same,binding signal,ELF3,"1.44 fold enrichment (6-mer frequency, TF over GST control)"
same,binding signal,CRX,"1.45 fold enrichment (6-mer frequency, TF over GST control)"
same,binding signal,ETV1,"1.3 fold enrichment (6-mer frequency, TF over GST control)"
